The list is not random: actives were taken first. Their share in the collection is about 21%.
Cycloheximide cs = counter-screen for Shiga toxin inhibitors: cycloheximide protein synthesis inhibition; 300,000 compounds, 12% hits; AID 2314; cell reporter, cycloheximide protein synthesis inhibition counterscreen; max response, %; in the data active means max response mostly above about 13%, no sharp cut-off; inactive means mostly below about 14%; further: read at 38.3 µM for the half of the compounds with a filed dose; 0% is about no effect
HCV inh = inhibitors of hepatitis C virus infection; Potency, µM (series often up to 41.8 µM), without a hit: at the top dose activity change, negative = inhibition, actives largely listed as inhibitors; Huh7.5.1 HCVcc-Cre infection, luciferase reporter, 44 h; 340,000 compounds, 3.4% hits; AID 651820; further: potency means the concentration at half of the fitted maximal effect; on the % scale 0 is the no-effect control and ±100 the full control effect
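Cells (1,000/well) were plated 4 h before compound, then infected with HCVcc-Cre virus (~0.5 moi). After 44 h further culture, infection was read as luciferase luminescence following a 15 min substrate incubation at room temperature.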
Pf growth 96h = P. falciparum growth inhibition at 96 hour, primary screen for plastid delayed-death inhibitors; P. falciparum luciferase reporter growth, 96 h; Potency, µM (doses to about 28.7 µM), for the others: at the highest dose activity change, negative = inhibition, hits mostly inhibitors; 320,000 compounds, 6.9% hits; AID 504834; further: potency means the concentration at half of the fitted maximal effect; on the % scale 0 is the no-effect control and ±100 the full control effect
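Plates of compound plus infected erythrocytes (2% hematocrit, 0.05% parasitemia final) incubate 96 hours, 37 C, 5% CO2. Detection reagent added; reduced luminescence from the parasites' luciferase reporter flags inhibition.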
Shiga toxin inh = blocks Shiga toxin action in Vero cells; 290,000 compounds, 9.2% hits; Vero cells, Shiga toxin protein synthesis inhibition reporter; inhibition, % at 38.7 µM; in the data active means inhibition mostly above about 28%, no sharp cut-off; inactive means mostly below about 43%; further: 0% is about no effect
AMA1 RON2 block = inhibitors of Plasmodium falciparum AMA1-RON2 interaction; AlphaScreen AMA1-biotinylated RON2 peptide binding; Potency, µM (top dose mostly 58.2 µM), for inactives: at the top dose activity change, negative = inhibition, hits mostly inhibitors; 360,000 compounds, 0.2% hits; AID 720542;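 further: potency means the concentration at half of the fitted maximal effect; 0% = vehicle wells and -100% = peptide control; nearly all actives have a fitted effect of over 45% in size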
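AMA1 (3D7) with his tag at 25 nM final met compounds first, then biotinylated RON2 peptide at 25 nM; detection used donor plus acceptor beads, 10 µg/mL apiece, read by AlphaScreen after 30 min at room temperature.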
Pf growth 48h = P. falciparum growth inhibition at 48 hours (one generation) | Potency, µM (highest dose often 28.7 µM), for the others: at the highest dose activity change, negative = inhibition, usual class: inhibitors | 310,000 compounds, 5.9% hits | P. falciparum luciferase growth in erythrocytes, 48 h; further: potency means the concentration at half of the fitted maximal effect; on the % scale 0 is the no-effect control and ±100 the full control effect
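Cell-based growth assay: transgenic P. falciparum expressing firefly luciferase, cultured in red cells within RPMI 1640 containing 0.5% w/v Albumax, 24 mM bicarbonate and gentamycin. A drop in luciferase activity indicates inhibition.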
Active calls of the source: *; i = inactive; u = inconclusive; x = no result shown; [ ] = dose if it differs, or a comment. Unless noted, the call rests on the fitted dose curve; in most records, active means well fitted curve in the direction sought with a large enough effect; inconclusive means small, poorly fitted or top-dose-only effect, or another doubt; inactive means no such curve, though single readings can be large; an effect the other way counts as inactive or inconclusive.

SMILES	Cycloheximide cs	HCV inh	Pf growth 96h	Shiga toxin inh	AMA1 RON2 block	Pf growth 48h
CCC(=O)Nc1ccc(/C(C)=N\NC(=O)c2ccc(C)s2)cc1	15*	2%	u	21	11%	u
COc1ccc(CNC(=O)COC(=O)/C=C/c2cccc(Cl)c2)cc1	x	-2%	x	x	1%	x
COc1ccc(/C=C2\Sc3ccc(C(=O)NC4CC4)cc3N(C)C2=O)cc1OC	-4	u	-1%	-6	-15%	u
NNC(=O)c1cc(-c2ccco2)[nH]n1	10	8%	-2%	2	54%	2%
COc1ccc(CN(C)CC2CCCN(CCc3ccccc3C)C2)cc1O (centres undefined)	-3	u	u	11	-3%	5.9µM*
O=C(Cc1ccc(NC(=O)C2CCCN(C(=O)C3CC3)C2)cc1)Nc1cccc(C(=O)N2CCCCC2)c1 (centres undefined)	x	-45%	x	x	9%	x
COc1ccc(S(=O)(=O)CCC(=O)NCc2ccc(C)o2)cc1	-2	5%	-9%	5	0%	16%
Cc1cccc(N/N=C/c2c(O)[nH]c(=S)[nH]c2=O)c1	x	-7%	x	x	69%	x
CCc1nc(SCC(=O)NC2CCCC2)c2c(=O)n(C)c(=O)n(C)c2n1	-4	-9%	1%	-11	-4%	-2%
O=C(NC1(Cc2ccccc2)CCN(CCCc2ccccc2)C1=O)c1ccccc1 (centres undefined)	x	u	-14%	x	11%	u
CC(C)Cn1c(O)c(N=NC(=O)c2cccc(S(=O)(=O)N3CCCCC3)c2)c2ccccc21	-1	u	u	15	-10%	u
COc1ccccc1N=C(C)C1=C(O)CSC1=O	8	-10%	x	33	-4%	7%
Cc1ccc(C(=O)O)cc1NC(=O)Nc1cccc2ccccc12	-3	15%	2.6µM*	-8	-5%	33%
C=CCNC(=O)Nc1ccc2oc(C)nc2c1	6	15%	x	15	-2%	34%
CCc1ccc(OCC(=O)NN2Cc3ccccc3C2=N)cc1	-4	u	u	2	0%	17%
CC(=O)c1ccc(OCCCC(=O)NCc2nnc3ccccn23)cc1	x	-19%	11%	x	1%	1%
CCc1ccc2c(c1)CCCN2C(=O)c1ccccc1C(=O)O	-2	10µM*	x	-10	12%	u
O=C(NCCc1c[nH]c2ccccc12)/C(=C\c1cccs1)NC(=O)c1ccccc1	-2	-18%	15µM*	-3	-15%	u
COc1ccc(Cc2nc(-c3ccc(Br)cc3)no2)cc1	29*	u	21%	31*	65%	38%
CCOc1ccc(Oc2ccc(NS(=O)(=O)c3ccc(CCC(=O)O)cc3)cc2)cc1	x	x	x	x	-24%	x
CCOC(=O)Cc1csc(NC(=O)c2ccc(C)c(S(=O)(=O)N3CCOCC3)c2)n1	x	u	u	x	10%	-6%
O=C(CCc1nc2ccccc2[nH]1)NCc1ccc2c(c1)OCO2	-1	-15%[8.37 µM]	-14%	-2	-3%	8%
CCCCCCCCCC(=O)O[C@H]1CC[C@H]2[C@@H]3CCC4=CC(=O)CC[C@]4(C)[C@H]3CC[C@]12C	x	x	8.5µM*	x	x	12µM*
Cc1ccc(-n2nc(C)c3c2OC(N)=C(C#N)C3c2ccco2)cc1 (centres undefined)	22*	3%	47%	75*	u	-21%
O=C(Nc1ccc(C(=O)N2CCC(N3CCOCC3)CC2)cc1)c1ccc(Br)o1	x	-11%	0%	x	0%	30%
SMILES	Cycloheximide cs	HCV inh	Pf growth 96h	Shiga toxin inh	AMA1 RON2 block	Pf growth 48h
O=C(N/N=C(\c1ccccc1)c1ccccn1)c1ccccc1Cl	1	u	2.6µM*	-4	60%	2.3µM*
COc1cccc(Nc2nc(N)nc(-c3oc4ccccc4c3C)n2)c1	42*	u	-25%	79*	-3%	u
CCCCNc1c(-c2ccc(OC)c(SC(C)CC)c2)nc2cc(C)ccn12 (centres undefined)	x	7.1µM*	x	x	39%	x
N#Cc1nc(-c2ccccc2F)oc1NCCc1ccccn1	1	-15%	u	-4	28%	12%
Cc1ccc2c(c1)N(CC(=O)N1CCCC1)C(=O)c1cccnc1O2	-5	7%	13%	-9	-5%	-9%
CN(c1ccc(F)cc1)S(=O)(=O)c1ccc(Cl)c(C(=O)NC2(C)CCS(=O)(=O)C2)c1 (centres undefined)	x	-18%	u	x	-2%	-9%
S=C(NN=C(c1ccccc1)c1ccccn1)N(Cc1ccccn1)Cc1ccccn1	x	1.3µM*	x	x	11µM*	x
COc1ccc2nc(C)cc(Nc3ccccc3O)c2c1	-4	u	u	-7	13%	u
O=C(/C=C/c1c(Cl)cccc1Cl)Nc1ccncc1	13*	-20%	u	36	3%	x
COCC(=O)O[C@]1(CCN(C)CCCc2nc3ccccc3[nH]2)CCc2cc(F)ccc2[C@@H]1C(C)C	-5	u	2.4µM*	-11	-16%	1.5µM*
CC(C)CC(=O)Nc1ccc(C(=O)COC(=O)C2CCC2)cc1	14	11%	-10%	34	15%	2%
Cc1cc2cc(CCNC(=O)c3cccs3)c(=O)[nH]c2cc1C	31*	-20%	-15%	54*	-2%	70%
CC(C)C[C@H](NC(=O)c1nc[nH]c1C(=O)N[C@@H](CC(C)C)C(=O)OCc1ccccc1)C(=O)OCc1ccccc1	1	u	12µM*	-1	155%	u
C(=N\Nc1nc2ccccc2s1)/c1ccc2c(c1)OCO2	72*	20%	u	90*	3%	281%
Cc1cc(C)n(-c2ccc(C(=O)Nc3ccc(C)c(S(=O)(=O)N(C)C)c3)cc2)n1	-2	10µM*	12µM*	-4	13%	u
CCn1c2ccccc2c2nc3cc(S(=O)(=O)N4CCOCC4)ccc3nc21	-1	10µM*	-78%	-10	10%	x
COc1cccc(OCCn2cc(/C=N/NC(=O)c3ccncc3)c3ccccc32)c1	10	-24%	31%	0	38%	31%
CC(=O)Nc1cccc(C(=O)OC(C(=O)c2ccc(C)cc2)c2ccccc2)c1 (centres undefined)	-2	u	78%	-3	-6%	1.5µM*
C/C(=N/NC(=O)OC(C)(C)C)c1ccco1	29*	9%	53%	66*	11%	92%
O=C(Nc1ccc(Cl)cc1)NC1CCCCC1	38*	2%	374%	100	14%	48%
CCOC(=O)N/N=C/c1c(F)cccc1F	25*	15%	66%	35*	50%	37%

Screening data from PubChem BioAssay.
